# Data reported in PubChem BioAssay (EPA / NIEHS).
# Records with an inconclusive call do not appear. Activity calls are given as the source filed them. The calls were made as follows: active = hit-call score of the fitted dose curve at least 0.9, where 1 is the maximum; inconclusive = response in the unintended direction; inactive = score below 0.9.
# Assay: ACEA_ER_AUC_viability: ACEA Biosciences xCELLigence Real-Time Cell Analysis on Estrogen Receptor Agonism for Viability (AID 2283782);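 also: hit means loss of impedance signal meaning reduced cell growth or viability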
# How it was run: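 Continuous-exposure impedance cell analysis uses T-47D cells in charcoal-stripped serum, eight 1:4 dilutions topping at 100 uM final, biological duplicate. Area under the growth curve at 80 h is fitted against DMSO baseline.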
SMILES,AC50,outcome
CCCCC(CC)COC(=O)c1ccc(C(=O)OCC(CC)CCCC)cc1 (stereo not drawn),80 µM (active),–
Cc1ccc(O)cc1,–,inactive
CNS(=O)(=O)c1cc(C(=O)N2CCC(CCN3C4CCC3CC(n3c(C)nc5ccccc53)C4)(c3cccc(F)c3)CC2)c(Cl)cc1F (stereo not drawn),19.2 µM (active),–
O=c1[nH]c2ccc(S(=O)CCN3CCC(Cc4ccc(F)cc4)CC3)cc2o1 (stereo not drawn),–,inactive
COCCOc1cc2cc(C(=O)NC3CCN(C(C)C)CC3)n(CC(=O)Nc3ccc(Cl)cn3)c2cn1,–,inactive
COc1cccc(-c2ccc(/C=C\CN3CCCCCC3)cc2Cl)c1,56.3 µM (active),–
Cc1c(-c2cccnc2)c2ccccc2n1CCCCC(=O)O,17.3 µM (active),–
C1N2CN3CN1CN(C2)C3,–,inactive
CCCC(=O)OCC,–,inactive
O=C1CCC(N2C(=O)c3ccccc3C2=O)C(=O)N1 (stereo not drawn),–,inactive
CC[C@H]1CC[C@H](NCc2cc3c(cc2OC)[C@H]2C[C@H]2C(=O)N3C)[C@H](c2ccccc2)N1,18.5 µM (active),–
O=C(O)c1cccc(Oc2ccccc2)c1,–,inactive
Cn1c(=O)c2c(ncn2C)n(C)c1=O,–,inactive
CCc1cc(SCc2sc(-c3ccc(C(F)(F)F)cc3)nc2CN2CCN(c3ccc(OC)cc3)CC2)ccc1OCC(=O)O,34.5 µM (active),–
COc1ccc2sc(C(=O)Nc3nnn[nH]3)c(OC(C)C)c2c1,9.87 µM (active),–
CCCCCCCCO,–,inactive

# Assay: STM_H9_NormalizedViability: Cytotoxicity Assessment at 120 hours in the Stemina devTOX quickPredict H9 human embryonic stem cell (hESC)-based Assay (AID 2283784)
# How it was run: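 CellTiter-Fluor RFU, background-subtracted, expressed relative to 0.1% DMSO neutral control by plate. Pluripotent H9 cells; treatment with daily re-dosing. Plates carried 1uM methotrexate (positive) and 5 nM methotrexate (negative) references.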
SMILES,outcome,AC50
Cn1c(=O)cc(Oc2ccc(F)cc2F)c2cnc(NCC(C)(C)O)nc21,inactive,–
O=c1[nH]c2ccc(S(=O)CCN3CCC(Cc4ccc(F)cc4)CC3)cc2o1 (stereo not drawn),inactive,–
CC(C)CC(C)(O)C#CC(C)(O)CC(C)C (stereo not drawn),inactive,–
COc1cccc(-c2ccc(/C=C\CN3CCCCCC3)cc2Cl)c1,–,1.1 µM (active)
CC(C)CCO,inactive,–
COCCOCCOCCOC,inactive,–
CCN(C(=O)c1cc(C)cc(OC[C@H](C)Nc2ccncc2)c1)C(C)C,inactive,–
Fc1ccccc1[C@@H](F)COC1CCC(Nc2ncnc3[nH]ncc23)CC1 (stereo partly drawn),inactive,–
CNCc1ccc(NC(=O)c2c[nH]c3c2C(=O)CCC3)cc1,inactive,–
CC[C@H]1CC[C@H](NCc2cc3c(cc2OC)[C@H]2C[C@H]2C(=O)N3C)[C@H](c2ccccc2)N1,–,9.43 µM (active)
Cn1c(=O)c2c(ncn2C)n(C)c1=O,inactive,–
COc1ccc2sc(C(=O)Nc3nnn[nH]3)c(OC(C)C)c2c1,–,2.01 µM (active)
